In PubChem BioAssay (NCI) one finds growth inhibition data, which are given here for 10 molecules.

About 79,000 compounds went through this panel and 15% of them were active in at least one assay; those are over-represented in the sample as a whole. A number with no mark means an inactive call. The source made the active and inactive calls. Cut-off read from the data, not from the text of the source: active = growth inhibition above about 70%; inactive = the rest.

Test [1] is described as follows: NCI Yeast Anticancer Drug Screen. Data for the rad50 strain (AID 155).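 Note: 0% = growth of vehicle-only cultures of the same strain.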 The following applies: S. cerevisiae rad50 strain growth inhibition, hits give high values. The essentials: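 Inhibition values express reduced yeast growth in compound-treated cultures relative to vehicle-treated controls.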
Test [2] in a line: NCI Yeast Anticancer Drug Screen. Data for the mec2-1 strain (AID 157). Conditions: S. cerevisiae mec2-1 strain, hits give high values. The method in brief:
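Compounds were applied to mec2-1 yeast cells. Their growth was then compared with that of vehicle-treated cultures to give growth inhibition.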

Test [3] is described as follows: NCI Yeast Anticancer Drug Screen. Data for the sgs1 mgt1 strain (AID 161).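 Note: 0% = growth of cultures given vehicle only.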 Conditions: S. cerevisiae sgs1 mgt1 strain, hits give high values. The essentials:
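Yeast cells carrying a defined DNA-repair defect were exposed to test compounds. Growth inhibition was measured relative to vehicle-treated controls.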

Test [4] in a line: NCI Yeast Anticancer Drug Screen. Data for the cln2 rad14 strain (AID 165).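 Note: 0% = growth equal to vehicle treated cultures.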 Conditions: S. cerevisiae cln2 rad14 strain, hits give high values. The essentials:
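Strain: cln2 rad14 yeast, altered in cell cycle control and DNA damage repair. Read-out: growth inhibition vs vehicle.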

Test [5] is described as follows: NCI Yeast Anticancer Drug Screen. Data for the bub3 strain (AID 167). Conditions: S. cerevisiae bub3 mutant strain, hits give high values. The method in brief:
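Steps: expose the mutant yeast strain to compound; grow alongside vehicle-treated cultures; measure growth; express inhibition against the vehicle cultures.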

Test [6] in a line: NCI Yeast Anticancer Drug Screen. Data for the mlh1 rad18 strain (AID 175). The following applies: S. cerevisiae mlh1 rad18 strain growth inhibition, hits give high values. The method in brief: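 A repair-deficient yeast strain is exposed to test compound, and growth is scored relative to vehicle-treated controls.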
The mark [7] stands for this setting: at 5.0 µM (retest, dose inferred, filed as 0.5).
Setting [8] is: at 50.0 µM (retest, dose inferred, filed as 5.0).

On to `CCCCNCCCNCCCNC(=O)c1csc(-c2csc(CCNC(=O)C(NC(=O)C(C)C(O)C(C)NC(=O)C(NC(=O)c3nc(C(CC(N)=O)NCC(N)C(N)=O)nc(N)c3C)C(OC3OC(CO)C(O)C(O)C3OC3OC(CO)C(O)C(OC(N)=O)C3O)c3cnc[nH]3)C(C)O)n2)n1` (stereo not given), for which the growth inhibition was 97% (active) in test [1] (setting [7]); 99% (active) in test [1] (setting [8]); 93% (active) in test [1] (at 50.0 µM); 98% (active) in test [2] (setting [7]); 99% (active) in test [2] (setting [8]); 93.8% (active) in test [2] (at 50.0 µM). Moreover, the growth inhibition in test [3] (setting [7]) was 96% (active); in test [3] (setting [8]), 98% (active); in test [3] (at 50.0 µM) it was 94% (active); in test [4] (setting [7]) it was 95% (active); in test [4] (setting [8]), 94% (active); in test [4] (at 50.0 µM), 91.9% (active). Further, the growth inhibition in test [5] (setting [7]) was 97% (active); in test [5] (setting [8]) it was 98% (active); in test [5] (at 50.0 µM), 93.9% (active); in test [6] (setting [7]) it was 98% (active); in test [6] (setting [8]) it was 99% (active); in test [6] (at 50.0 µM) it was 92.7% (active).

Consider `CCOc1ccc2c(c1)[n+]([O-])c(S(=O)(=O)c1ccc(C)cc1)c(N)[n+]2[O-]`, for which the growth inhibition in test [1] (setting [7]) is -5%; in test [1] (setting [8]) it was 63%; in test [1] (at 50.0 µM), 91.2% (active); in test [2] (setting [7]), 18%; in test [2] (setting [8]), 77% (active); in test [2] (at 50.0 µM), 48.3%. For the same molecule, the growth inhibition in test [3] (setting [7]) is 30%; in test [3] (setting [8]), 88% (active); in test [3] (at 50.0 µM) it was 90.8% (active); in test [4] (setting [7]) it was 13%; in test [4] (setting [8]), 55%; in test [4] (at 50.0 µM), 90.3% (active). Also, the growth inhibition in test [5] (setting [7]) was 37%; in test [5] (setting [8]), 97% (active); in test [5] (at 50.0 µM), 93.3% (active); in test [6] (setting [7]), 20%; in test [6] (setting [8]), 85% (active); in test [6] (at 50.0 µM), 94.2% (active).

For the molecule `CC(=O)Oc1ccc2ccccc2c1CN(Cc1c(OC(C)=O)ccc2ccccc12)C(C)=O`, the growth inhibition in test [1] (setting [7]) is 9%; in test [1] (setting [8]), 64%; in test [1] (at 50.0 µM), 88.8% (active); in test [2] (setting [7]), 9%; in test [2] (setting [8]), 53%; in test [2] (at 50.0 µM) it was 72.8% (active). The growth inhibition in test [3] (setting [7]) is 4%; in test [3] (setting [8]) it was 84% (active); in test [3] (at 50.0 µM), 89.6% (active); in test [4] (setting [7]) it was 3%; in test [4] (setting [8]) it was 88% (active); in test [4] (at 50.0 µM), 93.8% (active). The growth inhibition in test [5] (setting [7]) was 3%; in test [5] (setting [8]), 80% (active); in test [5] (at 50.0 µM), 93.8% (active); in test [6] (setting [7]), 11%; in test [6] (setting [8]) it was 85% (active); in test [6] (at 50.0 µM), 55%.

In the case of `CC(C)CCCC(C)C1CCC2C3CCC4=CC(O)CCC4(C)C3CCC12C` (stereo not given), the growth inhibition in test [1] (setting [7]) is -5%; in test [1] (setting [8]), 96% (active); in test [1] (at 50.0 µM) it was 93.8% (active); in test [2] (setting [7]), 1%; in test [2] (setting [8]) it was 94% (active); in test [2] (at 50.0 µM), 90.3% (active). The growth inhibition in test [3] (setting [7]) is -2%; in test [3] (setting [8]) it was 92% (active); in test [3] (at 50.0 µM), 93% (active); in test [4] (setting [7]), -8%; in test [4] (setting [8]), 95% (active); in test [4] (at 50.0 µM), 94.3% (active). The growth inhibition in test [5] (setting [7]) was -5%; in test [5] (setting [8]), 97% (active); in test [5] (at 50.0 µM), 94% (active); in test [6] (setting [7]), -3%; in test [6] (setting [8]), 97% (active); in test [6] (at 50.0 µM), 93.5% (active).

Turning to `O=c1oc(-c2ccc(Cl)cc2[N+](=O)[O-])nc2ccccc12`, the growth inhibition in test [1] (setting [7]) is 16%; in test [1] (setting [8]) it was 10%; in test [1] (at 50.0 µM), 77.2% (active); in test [2] (setting [7]), 17%; in test [2] (setting [8]), -1%; in test [2] (at 50.0 µM), 63.6%. In addition, the growth inhibition in test [3] (setting [7]) is 5%; in test [3] (setting [8]) it was 6%; in test [3] (at 50.0 µM) it was 70.3% (active); in test [4] (setting [7]), 31%; in test [4] (setting [8]) it was 5%; in test [4] (at 50.0 µM), 39.2%. Besides, the growth inhibition in test [5] (setting [7]) was -6%; in test [5] (setting [8]) it was 6%; in test [5] (at 50.0 µM), 66.5%; in test [6] (setting [7]), -23%; in test [6] (setting [8]), -13%; in test [6] (at 50.0 µM), 68.5%.

For `CC1=CC(C)C(C)N(CCNC(=O)Nc2ccccc2)c2ccccc21` (stereo not given), the growth inhibition in test [1] (setting [7]) was 17%; in test [1] (setting [8]), 51%; in test [1] (at 50.0 µM), 77.2% (active); in test [2] (setting [7]) it was 16%; in test [2] (setting [8]), 33%; in test [2] (at 50.0 µM), 80.9% (active). Besides, the growth inhibition in test [3] (setting [7]) is 14%; in test [3] (setting [8]), 71% (active); in test [3] (at 50.0 µM) it was 80.6% (active); in test [4] (setting [7]), 22%; in test [4] (setting [8]) it was 80% (active); in test [4] (at 50.0 µM), 75.5% (active). The growth inhibition is -14% in test [5] (setting [7]); 75% (active) in test [5] (setting [8]); 84.2% (active) in test [5] (at 50.0 µM); 14% in test [6] (setting [7]); 66% in test [6] (setting [8]); 70.2% (active) in test [6] (at 50.0 µM).

For `CN(C)CCCNc1c2ccccc2nc2ccc([N+](=O)[O-])cc12`, the growth inhibition is 16% in test [1] (setting [7]); 80% (active) in test [1] (setting [8]); 68.3% in test [1] (at 50.0 µM); 13% in test [2] (setting [7]); 70% (active) in test [2] (setting [8]); 25.6% in test [2] (at 50.0 µM). Besides, the growth inhibition in test [3] (setting [7]) was 21%; in test [3] (setting [8]) it was 80% (active); in test [3] (at 50.0 µM), 20.7%; in test [4] (setting [7]), 19%; in test [4] (setting [8]) it was 54%; in test [4] (at 50.0 µM), 52.5%. Besides, the growth inhibition in test [5] (setting [7]) was 11%; in test [5] (setting [8]), 59%; in test [5] (at 50.0 µM), 39.5%; in test [6] (setting [7]) it was 31%; in test [6] (setting [8]) it was 84% (active); in test [6] (at 50.0 µM) it was 29.2%.

Consider `Nc1ccccc1C(=O)NCCc1c[nH]c2ccccc12`, for which the growth inhibition in test [1] (setting [7]) was 1%; in test [1] (setting [8]) it was 34%; in test [1] (at 50.0 µM), 6.35%; in test [2] (setting [7]), -3%; in test [2] (setting [8]), 6%; in test [2] (at 50.0 µM) it was 11.8%. The growth inhibition in test [3] (setting [7]) was 4%; in test [3] (setting [8]), 40%; in test [3] (at 50.0 µM), 33.8%; in test [4] (setting [7]), -5%; in test [4] (setting [8]) it was 27%; in test [4] (at 50.0 µM), 66.6%. Besides, the growth inhibition in test [5] (setting [7]) is -7%; in test [5] (setting [8]), 18%; in test [5] (at 50.0 µM) it was 48.5%; in test [6] (setting [7]), 3%; in test [6] (setting [8]) it was 38%; in test [6] (at 50.0 µM), 7%.

For the molecule `Cc1ccc(C2(O)c3ccccc3-c3ccccc32)cc1`, the growth inhibition in test [1] (setting [7]) was 4%; in test [1] (setting [8]), 98% (active); in test [1] (at 50.0 µM) it was 99.2% (active); in test [2] (setting [7]) it was 8%; in test [2] (setting [8]), 100% (active); in test [2] (at 50.0 µM) it was 99.2% (active). In addition, the growth inhibition is 15% in test [3] (setting [7]); 99% (active) in test [3] (setting [8]); 99.2% (active) in test [3] (at 50.0 µM); -9% in test [4] (setting [7]); 99% (active) in test [4] (setting [8]); 98.2% (active) in test [4] (at 50.0 µM). In addition, the growth inhibition in test [5] (setting [7]) is -8%; in test [5] (setting [8]), 99% (active); in test [5] (at 50.0 µM), 99.3% (active); in test [6] (setting [7]) it was -4%; in test [6] (setting [8]) it was 98% (active); in test [6] (at 50.0 µM) it was 99% (active).

For `O=C1C=CC(=C(c2ccccc2)c2ccc(O)cc2)C=C1`, the growth inhibition was -5% in test [1] (setting [7]); 75% (active) in test [1] (setting [8]); 31.3% in test [1] (at 50.0 µM); -8% in test [2] (setting [7]); 72% (active) in test [2] (setting [8]); 80.3% (active) in test [2] (at 50.0 µM). The growth inhibition in test [3] (setting [7]) was -5%; in test [3] (setting [8]) it was -27%; in test [3] (at 50.0 µM) it was 65.3%; in test [4] (setting [7]) it was -7%; in test [4] (setting [8]), 76% (active); in test [4] (at 50.0 µM), 27.6%. Further, the growth inhibition in test [5] (setting [7]) was -8%; in test [5] (setting [8]) it was 92% (active); in test [5] (at 50.0 µM), 92.2% (active); in test [6] (setting [7]), 2%; in test [6] (setting [8]) it was 86% (active); in test [6] (at 50.0 µM), 81% (active).
